# Experimental data taken from PubChem BioAssay (NCATS).
# Records with an inconclusive call do not appear. Where a call stands in place of a potency, no number is given. A number with no mark means an inactive call. Calls of active or inactive are those of the source. Calls come from the whole dose curve; as a rule, active = well fitted curve in the direction sought with a large enough effect; inconclusive = small, poorly fitted or top-dose-only effect, or another doubt; inactive = no such curve, though single readings can be large; an effect the other way counts as inactive or inconclusive.
# Columns and labels:
# [1] = qHTS of pediatric cancer cell lines to identify multiple opportunities for drug repurposing: Primary screen for SK-N-SH cells (AID 1347098);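 note: DMSO served as neutral control and bortezomib at 2.3 µM as positive control; nearly all actives have a fitted effect of over 65% in size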
# In short: (§1)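 Cells (500-1,000/well) rested 5 h, then received compounds for 48 h; metabolically active cells were measured by CellTiter-Glo luminescence. Final concentrations spanned up to 46 µM (MIPE, 11-point) or 0.59 nM-46 µM (NPC, 8-point) in primary screens, 11-point in follow-ups.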
# [2] = qHTS of pediatric cancer cell lines to identify multiple opportunities for drug repurposing: Primary screen for NB1643 cells (AID 1347099); note: nearly all actives have a fitted effect of over 50% in size; note: potency is the fitted concentration of half-maximal effect
# In short: (§2)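 CRCs from 8- or 11-point titrations (lowest final 0.59 nM NPC, 0.78 nM MIPE). Cell viability: CellTiter-Glo after 48 h incubation, 15 min room-temperature development, luminescence imaging.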
# [3] = qHTS of pediatric cancer cell lines to identify multiple opportunities for drug repurposing: Primary screen for Rh18 cells (AID 1347102); note: nearly all actives have a fitted effect of over 65% in size; note: potency is the fitted concentration of half-maximal effect
# In short: as §1
# [4] = qHTS of pediatric cancer cell lines to identify multiple opportunities for drug repurposing: Primary screen for MG 63 (6-TG R) cells (AID 1347105); note: nearly all actives have a fitted effect of over 50% in size; note: potency is the fitted concentration of half-maximal effect
# In short: as §2
# [5] = qHTS of pediatric cancer cell lines to identify multiple opportunities for drug repurposing: Primary screen for control Hh wild type fibroblast cells (AID 1347106);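 note: series mostly up to about 46 µM; a drop in luminescence marks cytotoxicity and a rise apparent proliferation; nearly all actives have a fitted effect of over 55% in size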
# In short: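 Cells (500-1,000/well) in growth media were settled 5 h at 37 degrees C, then given compounds for 48 h. Viability was read as CellTiter-Glo luminescence. Primary runs used MIPE at 11 points (0.78 nM-46 µM) and NPC at 8 points (0.59 nM-46 µM); follow-ups used 11 points.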
# [6] = qHTS of pediatric cancer cell lines to identify multiple opportunities for drug repurposing: Primary screen for LAN-5 cells (AID 1347100)
# In short: as §1
# [7] = qHTS of pediatric cancer cell lines to identify multiple opportunities for drug repurposing: Primary screen for BT-12 cells (AID 1347101); note: nearly all actives have a fitted effect of over 25% in size; note: potency is the fitted concentration of half-maximal effect
# In short: as §1
# [8] = qHTS of pediatric cancer cell lines to identify multiple opportunities for drug repurposing: Primary screen for RD cells (AID 1347104); note: nearly all actives have a fitted effect of over 55% in size
# In short: as §2
# [9] = qHTS of pediatric cancer cell lines to identify multiple opportunities for drug repurposing: Primary screen for OHS-50 cells (AID 1347103); note: nearly all actives have a fitted effect of over 40% in size; note: potency is the fitted concentration of half-maximal effect
# In short: as §1
# [10] = qHTS of pediatric cancer cell lines to identify multiple opportunities for drug repurposing: Primary screen for Saos-2 cells (AID 1347097); note: nearly all actives have a fitted effect of over 40% in size; note: potency is the fitted concentration of half-maximal effect
# In short: as §2
compound,measurement,setting,value
CCCCN(CCCC)CC(O)c1cc(Cl)cc2c1-c1ccc(Cl)cc1/C2=C/c1ccc(Cl)cc1 (centres undefined),Potency,[1],inactive
same,Potency,[2],inactive
same,Potency,[3],21100 nM (active)
same,Potency,[4],inactive
same,outcome,[5],inactive
C[C@@H]1CC[C@@]2(OC1)O[C@H]1C[C@H]3[C@@H]4CC[C@H]5C[C@@H](O)CC[C@]5(C)[C@H]4CC(=O)[C@]3(C)[C@H]1[C@@H]2C,"activity change, negative = cytotoxic",[1],-10.6% [at 6 µM]
same,"activity change, negative = cytotoxic",[2],31.5% [at 4.84 µM]
same,"activity change, negative = cytotoxic",[6],-6.9% [at 4.84 µM]
same,"activity change, negative = cytotoxic",[7],6.34% [at 6.03 µM]
same,"activity change, negative = cytotoxic",[3],11.3% [at 4.84 µM]
same,"activity change, negative = cytotoxic",[8],12.6% [at 4.84 µM]
same,"activity change, negative = cytotoxic",[4],-5.19% [at 4.84 µM]
same,"activity change, negative = cytotoxic",[5],6.44% [at 4.84 µM]
CC/C=C(\C(=O)N[C@@H]1C(=O)N2C(C(=O)OCOC(=O)C(C)(C)C)=C(COC(N)=O)CS[C@H]12)c1csc(N)n1,Potency,[1],inactive
same,Potency,[2],inactive
same,Potency,[7],inactive
same,Potency,[9],inactive
same,Potency,[8],inactive
same,Potency,[4],inactive
same,outcome,[5],inactive
O=C(O)CN1C(=O)c2cccc3cccc(c23)C1=O,Potency,[1],inactive
same,Potency,[2],inactive
same,Potency,[6],inactive
same,Potency,[7],1 nM (active)
same,Potency,[3],inactive
same,Potency,[9],1 nM (active)
same,Potency,[8],inactive
same,Potency,[4],inactive
same,outcome,[5],inactive
NC1[C@H]2CN(c3nc4c(cc3F)c(=O)c(C(=O)O)cn4-c3ccc(F)cc3F)C[C@@H]12 (some centres undefined),Potency,[10],inactive
same,Potency,[3],inactive
same,Potency,[9],inactive
same,Potency,[4],inactive
CC(=O)NC(Cc1ccccc1)C(=O)O (centres undefined),Potency,[1],inactive
same,Potency,[2],inactive
same,Potency,[6],inactive
same,Potency,[7],inactive
same,Potency,[3],inactive
same,Potency,[9],inactive
same,Potency,[8],inactive
same,outcome,[5],inactive
O=C(O)[C@@H]1CSCN1,Potency,[1],inactive
same,Potency,[2],inactive
same,Potency,[7],inactive
same,Potency,[3],inactive
same,Potency,[9],inactive
same,Potency,[8],inactive
same,Potency,[4],inactive
same,outcome,[5],inactive
CC1(C)Oc2ccc(C#N)cc2[C@@H](N2CCCC2=O)[C@@H]1O,Potency,[1],inactive
same,Potency,[2],inactive
same,Potency,[6],inactive
same,Potency,[7],inactive
same,Potency,[3],inactive
same,Potency,[9],inactive
same,Potency,[8],inactive
same,Potency,[4],inactive
same,outcome,[5],inactive
C[C@]12CC[C@@H]3c4ccc(O)cc4CC[C@H]3[C@@H]1CCC2=O,Potency,[1],inactive
same,Potency,[2],inactive
same,Potency,[3],inactive
same,Potency,[8],inactive
same,Potency,[4],inactive
same,outcome,[5],inactive
Nc1nc2c(ncn2CCC(CO)CO)c(=O)[nH]1,Potency,[1],inactive
same,Potency,[2],inactive
same,Potency,[6],inactive
same,Potency,[7],inactive
same,Potency,[9],inactive
same,Potency,[8],inactive
same,Potency,[4],inactive
same,outcome,[5],inactive
O=c1cc[nH]c(=S)[nH]1,Potency,[1],inactive
same,Potency,[2],1 nM (active)
same,Potency,[6],inactive
same,Potency,[7],inactive
same,Potency,[3],inactive
same,Potency,[9],inactive
same,Potency,[4],inactive
same,outcome,[5],inactive
O=C(CCCN1CCN(c2ccccn2)CC1)c1ccc(F)cc1,Potency,[1],inactive
same,Potency,[2],inactive
same,Potency,[6],inactive
same,Potency,[3],inactive
same,Potency,[8],inactive
same,Potency,[4],inactive
same,outcome,[5],inactive
Nc1ccc(S(=O)(=O)Nc2nccs2)cc1,Potency,[1],inactive
same,Potency,[2],inactive
same,Potency,[7],inactive
same,Potency,[3],inactive
same,Potency,[9],inactive
same,Potency,[8],inactive
same,Potency,[4],inactive
same,outcome,[5],inactive
N[C@H]1C(O)O[C@H](CO)[C@@H](O)[C@@H]1O (some centres undefined),Potency,[1],inactive
same,Potency,[2],inactive
same,Potency,[6],inactive
same,Potency,[3],inactive
same,Potency,[9],inactive
same,Potency,[8],inactive
same,Potency,[4],inactive
same,outcome,[5],inactive
CC(C)c1c(C(=O)Nc2ccccc2)c(-c2ccccc2)c(-c2ccc(F)cc2)n1CC[C@@H](O)C[C@@H](O)CC(=O)O,Potency,[10],841 nM (active)
same,Potency,[8],inactive
same,Potency,[4],6680 nM (active)
NC(=O)c1ncn([C@@H]2O[C@H](CO)[C@@H](O)[C@H]2O)c1N,Potency,[1],inactive
same,Potency,[2],inactive
same,Potency,[6],inactive
same,Potency,[3],inactive
same,Potency,[9],inactive
same,Potency,[8],inactive
same,Potency,[4],inactive
same,outcome,[5],inactive
